Assay results from PubChem BioAssay (Tox21).
Values joined by “and” are separate entries in the source; they are usually repeats but may differ in a detail not shown here. Identical values can stand only once. Results filed as inconclusive are left out. Where a call stands in place of a potency, no number is given. More than one record can exist for a structure, and the calls need not agree. Active and inactive are the calls of the source. Unless noted, calls follow the shape of the dose curve; as a rule, active = well fitted curve in the direction sought with a large enough effect in the repeat runs; inconclusive = weak or mixed curves; inactive = no such curve, though single readings can be large; an effect the other way counts as inactive or inconclusive.

Tests used:
[1] = qHTS assay to identify small molecule antagonists of the vitamin D receptor (VDR) signaling pathway - cell viability counter screen (AID 743225); also: nearly all actives have a fitted effect of over 50% in size; also: potency is read from the fitted curve at half-maximal effect
Outline: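 Cells (VDR-UAS-bla HEK 293T) are plated, rested 4 h at 37C, dosed with compound and 3 nM final 1-alpha,25-dihydroxy vitamin D3, and incubated 16 h. Viability is taken from CellTiter-Glo luminescence in the reporter wells.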

[2] = qHTS assay to identify small molecule agonists of the NFkB signaling pathway - cell viability counter screen (AID 1159515; calls by dose curve; also: nearly all actives have a fitted effect of over 55% in size; also: potency is read from the fitted curve at half-maximal effect)
Outline: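 Parallel cytotoxicity counter screen in ME-180 cells carrying an NFkB-response-element beta-lactamase reporter, 2,000 cells/well. Compound exposure lasted 5 hr at 37 C, 5% CO2. Cell viability was quantified by CellTiter-Glo luminescence.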

[3] = qHTS assay to identify small molecule antagonists of the retinoid-related orphan receptor gamma (ROR-gamma) signaling pathway - cell viability counter screen (AID 1159520); also: nearly all actives have a fitted effect of over 50% in size; also: potency is read from the fitted curve at half-maximal effect
Outline: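 Tet-on ROR gamma CHO cells (1,000/well) were plated 4 hr, given compounds in DMSO for 2 hr at 37 C, then induced with 1 uM final doxycycline for 16 hr. Viability was read as ATP by CellTiter-Glo luminescence after 30 min.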

[4] = target: Nuclear receptor ROR-gamma (Homo sapiens) (UniProt P51449); assay: qHTS assay to identify small molecule antagonists of the retinoid-related orphan receptor gamma (ROR-gamma) signaling pathway (AID 1159521; also: nearly all actives have a fitted effect of over 50% in size; also: potency is read from the fitted curve at half-maximal effect)
Outline: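 RORγ antagonism is scored from reduced reporter luminescence in Tet-on CHO cells. Induction used 1 uM final doxycycline hyclate for 16 h at 37 C, following a 2 h compound exposure.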

[5] = qHTS assay to identify small molecule agonists of the AP-1 signaling pathway - cell viability counter screen (AID 1159525; calls by dose curve; also: nearly all actives have a fitted effect of over 55% in size; also: potency is read from the fitted curve at half-maximal effect)
Outline: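 Each titration point was normalised to DMSO and tetra n-octyl ammonium bromide controls. The read was Cell Titer Glo luminescence after 30 min at RT, following 5 h compound exposure of ME-180 AP-1-bla cells at 37 °C.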

[6] = qHTS assay to identify small molecule agonists of the AP-1 signaling pathway (AID 1159526; calls by dose curve)
[7] = qHTS assay to identify small molecule antagonists of the retinoid acid receptor (RAR) signaling pathway - cell viability counter screen (AID 1159551); also: nearly all actives have a fitted effect of over 35% in size; also: potency is read from the fitted curve at half-maximal effect
Outline: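 ATP-based viability, C3RL4 cells, 6 h at 37 C with 1 uM final retinol co-added after compound; luminescence read 30 min post CellTiter-Glo, RT.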

[8] = qHTS assay to identify small molecule antagonists of the retinoic acid receptor (RAR) signaling pathway (AID 1159552; also: nearly all actives have a fitted effect of over 50% in size; also: potency is read from the fitted curve at half-maximal effect)
Outline: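 Quantitative HTS in C3RL4 RARE-luciferase reporter cells. Compounds were added with 1 uM (final) retinol; luminescence was read after 6 hr.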

[9] = qHTS assay to identify small molecule agonists of the retinoic acid receptor (RAR) signaling pathway (AID 1159553)
Outline: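 Quantitative high-throughput format: the Tox21 10K library was tested on C3RL4 RARE-luciferase cells for 6 hr at 37 C and 5% CO2, with luminescence measured after a 30 min room-temperature reagent step.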

[10] = qHTS assay to identify small molecule antagonists of the estrogen related receptor (ERR) signaling pathway from Tox21 library - cell viability counter screen (AID 1224834); also: nearly all actives have a fitted effect of over 30% in size; also: potency is read from the fitted curve at half-maximal effect
Outline: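 Compounds in DMSO were pinned onto ERR cells that had been incubated for 6 h, and the plates were held at 37 C for 17.5 h. CellTiter-Fluor reagent was then added and fluorescence was measured after 30 min.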

[11] = qHTS assay to identify small molecule agonists of the RXR signaling pathway - cell viability counter screen (AID 1159529); also: nearly all actives have a fitted effect of over 50% in size; also: potency is read from the fitted curve at half-maximal effect
Outline: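 Cell viability is measured by CellTiter-Glo luminescence, 30 min at room temperature, in wells already read for beta-lactamase. Engineered HEK 293T cells (RXR-alpha-UAS-bla) are dosed 16 hr at 37 C. Tetraoctyl ammonium bromide serves as positive control.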

[12] = qHTS assay to identify small molecule antagonists of the estrogen related receptor (ERR) signaling pathway - cell viability counter screen (AID 1224818);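 also: series mostly up to about 46 µM; viability measured after 17.5 h of compound exposure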
Outline: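 Quantitative high-throughput viability counter screen in ERR cells. Compounds (DMSO) incubated 17.5 h at 37 C; read-out was CellTiter-Fluor fluorescence.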

[13] = target: Retinoic acid receptor RXR-alpha (Homo sapiens) (UniProt P19793); assay: qHTS assay to identify small molecule agonists of the RXR signaling pathway (AID 1159527; calls by dose curve; also: nearly all actives have a fitted effect of over 35% in size)
Outline: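 qHTS of the Tox21 10K library in GeneBLAzer RXR-alpha HEK 293T cells carrying a beta-lactamase reporter […]; 16 hr treatment, 9-cis retinoic acid as agonist control, FRET read-out.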

[14] = qHTS assay to identify small molecule agonists of the endoplasmic reticulum stress response signaling pathway - cell viability counter screen (AID 1159517; calls by dose curve)
Outline: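 Cpd-treated ESRE-bla HeLa (5 hr, 37 C) → LiveBLAzer 2 hr RT → CellTiter-Glo 30 min RT → luminescence.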

Retinoic acid receptor RXR-alpha (Homo sapiens), sequence (P19793 whole entry, looked up): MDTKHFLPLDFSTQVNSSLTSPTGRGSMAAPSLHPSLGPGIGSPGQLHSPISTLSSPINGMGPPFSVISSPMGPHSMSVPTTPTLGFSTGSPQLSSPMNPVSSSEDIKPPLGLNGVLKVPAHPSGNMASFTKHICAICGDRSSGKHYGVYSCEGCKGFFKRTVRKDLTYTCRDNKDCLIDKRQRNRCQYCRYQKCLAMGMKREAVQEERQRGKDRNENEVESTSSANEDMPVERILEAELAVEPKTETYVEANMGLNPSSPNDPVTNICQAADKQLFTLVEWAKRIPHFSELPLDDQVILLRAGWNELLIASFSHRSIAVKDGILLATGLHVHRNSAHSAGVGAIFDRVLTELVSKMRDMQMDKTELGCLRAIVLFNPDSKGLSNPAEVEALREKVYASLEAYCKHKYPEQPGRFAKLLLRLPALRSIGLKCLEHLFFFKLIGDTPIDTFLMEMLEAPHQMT

Row | Compound | Potency [1] | Potency [2] | Potency [3] | Potency [4] | Potency [5] | Potency [6] | Potency [7] | Potency [8] | Potency [9] | Potency [10] | Potency [11] | outcome [12] | outcome [13] | Potency [14]
1 | CCOC(=O)OC1=C(c2cc(C)ccc2C)C(=O)NC12CCC(OC)CC2 (stereo not given) | inactive | inactive | inactive | inactive | inactive | inactive | inactive | 43.2 µM (active) | inactive | inactive | – | – | – | –
2 | CCN(CC)C(=S)[S-].CCN(CC)C(=S)[S-].[Zn+2] | 3.06 µM (active) | 12.2 µM (active) | 5.4 µM (active) | 0.856 µM (active) | 12.2 µM (active) | – | – | – | – | 3.41 µM (active) | 1.72 µM (active) | – | – | –
3 | CCOP(=O)(NC(C)C)Oc1ccc(SC)c(C)c1 (stereo not given) | – | inactive | inactive | 9.69 µM (active) | – | – | inactive | – | inactive | – | inactive | inactive | – | –
4 | C[C@H]1CC[C@@H]2[C@@H](C)[C@H]3[C@H](C[C@H]4[C@@H]5CC=C6CC(O[C@@H]7O[C@H](CO)[C@H](O)[C@H](O[C@@H]8O[C@H](CO)[C@@H](O)[C@H](O)[C@H]8O)[C@H]7O[C@H]7O[C@@H](C)[C@H](O)[C@@H](O)[C@H]7O)CC[C@]6(C)[C@H]5CC[C@]34C)N2C1 (stereo not given in full) | inactive | 56.7 µM (active) | 28.2 µM (active) | inactive | 20.1 µM (active) | – | 25.1 µM (active) | 28.2 µM (active) | inactive | 22.4 µM (active) | 14.3 µM (active) | – | – | –
5 | CCc1nn(C)c(C(=O)NCc2ccc(C(C)(C)C)cc2)c1Cl | 38.9 µM (active) | 54.9 µM (active) | 21.7 µM (active) | 0.545 µM (active) | 54.9 µM (active) | – | – | 27.3 µM (active) | – | 30.6 µM (active) | 43.6 µM (active) | – | – | –
6 | C[C@H]1O[C@@H](O[C@H]2[C@@H](O)C[C@H](O[C@H]3[C@@H](O)C[C@H](O[C@H]4CC[C@@]5(C)[C@H](CC[C@@H]6[C@@H]5CC[C@]5(C)[C@@H](C7=CC(=O)OC7)CC[C@]65O)C4)O[C@@H]3C)O[C@@H]2C)C[C@H](O)[C@@H]1O | 8.8 nM (active) and 84.9 nM (active) | 0.124 µM (active) | inactive | 5.48 µM (active) and 16.8 µM (active) | – | – | inactive | – | – | 43.5 nM (active) and 75 nM (active) | 0.0621 µM (active) | – | – | –
7 | N#CSCSC#N | 50.1 µM (active) and 34.3 µM (active) | 25.1 µM (active) | 15.7 µM (active) and 4.28 µM (active) | 12.1 µM (active) | 25.1 µM (active) and 21.7 µM (active) | – | 27.9 µM (active) and 30.3 µM (active) | 24.9 µM (active) | – | 62.5 µM (active) and 60.5 µM (active) | 17.8 µM (active) and 17.2 µM (active) | – | – | –
8 | CCOCn1c(-c2ccc(Cl)cc2)c(C#N)c(Br)c1C(F)(F)F | 4.9 µM (active) | inactive | 9.69 µM (active) | 0.686 µM (active) | inactive | – | – | 3.06 µM (active) | inactive | 4.86 µM (active) | 19.5 µM (active) | – | – | –
9 | Fc1cccc(Cl)c1CCl | – | inactive | inactive | inactive | inactive | inactive | inactive | inactive | inactive | inactive | – | – | inactive | –
10 | O=c1c(C2CC(c3ccc(-c4ccc(Br)cc4)cc3)Cc3ccccc32)c(O)sc2ccccc12 (stereo not given) | – | inactive | inactive | 2.66 µM (active) | – | inactive | inactive | – | inactive | – | inactive | – | – | –
11 | COP(=O)(OC)SCn1c(=O)oc2cc(Cl)cnc21 | – | inactive | inactive | inactive | inactive | – | inactive | – | – | – | inactive | – | – | –
12 | Clc1ccc(C(c2ccc(Cl)cc2)C(Cl)(Cl)Cl)cc1 | inactive | 55.3 µM (active) | 61.6 µM (active) and inactive | 61.6 µM (active) | 34.9 µM (active) and 38.9 µM (active) | – | inactive | – | – | inactive | – | – | – | –
13 | COc1cc(C=O)cc2c1[C@H](COC(N)=O)[C@]1(OC(C)=O)ON2C[C@H]2[C@@H]1N2C(C)=O | inactive | inactive | inactive | – | inactive | inactive | inactive | – | – | – | inactive | – | – | –
14 | CCCCCCCCCCCCCN1CC(C)OC(C)C1 (stereo not given) | inactive | inactive | inactive | inactive | inactive | inactive | inactive | inactive | inactive | inactive | inactive | – | – | –
15 | Cc1ccc(OP(=O)(Oc2ccccc2)Oc2ccccc2)cc1 | inactive | inactive | inactive | – | inactive | inactive | inactive | inactive | inactive | inactive | inactive | – | – | –
16 | C[C@@H]1O[C@@H](O[C@H]2C[C@@H](O)[C@]3(CO)[C@H]4[C@H](O)C[C@]5(C)[C@@H](C6=CC(=O)OC6)CC[C@]5(O)[C@@H]4CC[C@]3(O)C2)[C@H](O)[C@H](O)[C@H]1O | 16.5 nM (active) and 107 nM (active) | 0.0261 µM (active) | inactive | – | inactive | inactive | – | inactive | inactive | 91.9 nM (active) and 84.1 nM (active) | – | inactive | – | –
17 | Oc1ccc(C(=C(Cl)Cl)c2ccc(O)cc2)cc1 | – | inactive | inactive | – | inactive | inactive | inactive | inactive | inactive | – | – | – | – | –
18 | BrC(Br)C(Br)(Br)Br | – | inactive | – | – | inactive | inactive | inactive | 30.8 µM (active) | inactive | – | – | – | – | inactive
19 | CC1(c2ccc(Oc3ccccc3)cc2)OC(=O)N(Nc2ccccc2)C1=O (stereo not given) | 39.1 µM (active) | inactive | 54.8 µM (active) | 6.15 µM (active) | inactive | – | – | 27.5 µM (active) | – | 27.5 µM (active) | – | – | – | –
